Measured values reported in PubChem BioAssay (Tox21).
Records with an inconclusive call do not appear. Where a call stands in place of a potency, no number is given. The source made the active and inactive calls. The call rests on the fitted dose curve; in most records, active means well fitted activation curve with a large enough effect in the signal ratio in the repeat runs (not every such curve was filed as active); inconclusive means weak or mixed curves; inactive means flat fitted curve, though single readings scatter; the % refers to the signal ratio.

Assay: p53 small molecule agonists, cell-based qHTS assay (AID 1963582)
Details: HCT-116 p53RE-bla reporter, beta-lactamase FRET ratio, 16 h; series mostly up to 66 µM
Method in brief: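 p53RE-bla reporter cells, compounds added in DMSO after 5 h plating, incubated 16 h at 37 C. Beta-lactamase read via 2 h room-temperature LiveBLAzer B/G FRET substrate, fluorescence intensity.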
Potency means the concentration at half of the fitted maximal effect.

Structure (SMILES) | Potency
CCN(CC)C(=O)SCc1ccc(Cl)cc1 | inactive
CCCCNC(=O)n1c(NC(=O)OC)nc2ccccc21 | 10.2 µM (active)
ClCc1cccnc1 | inactive
CCCN(CCOc1c(Cl)cc(Cl)cc1Cl)C(=O)n1ccnc1 | inactive
CCOS(=O)(=O)OCC | inactive
COC[C@@H](NC(C)=O)C(=O)NCc1ccccc1 | inactive
CC(C)CC(C)(c1ccc(O)cc1)c1ccc(O)cc1 | inactive
COc1cccc(C=O)c1 | inactive
c1ccc(N=NNc2ccccc2)cc1 | inactive
ClC(Cl)=C(c1ccc(Cl)cc1)c1ccc(Cl)cc1 | inactive
CCCC(=O)Cl | inactive
N#Cc1ccncc1 | inactive
COC(=O)C(Cl)C(=O)OC | inactive
CCNc1nc(Cl)nc(NC(C)(C)C#N)n1 | inactive
C=CC(C)=O | inactive
Oc1ccccc1Cl | inactive
O=[N+]([O-])c1cc(Cl)ccc1Cl | inactive
N#CCNCC#N | inactive
ClCCN1CCCC1 | inactive
COP(=O)(CCC(=O)NCO)OC | inactive
CC(C)(C#N)N=NC(C)(C)C#N | inactive
ClCCN1CCOCC1 | inactive
CCOP(=O)(OCC)SCCSCC | inactive

Structure (SMILES) | Potency
ClCc1ccccn1 | inactive
C=CCc1ccccc1O | inactive
CCCCN(CC)c1c([N+](=O)[O-])cc(C(F)(F)F)cc1[N+](=O)[O-] | inactive
CON(C)C(=O)Nc1ccc(Cl)cc1 | inactive
CCCCc1c(C)nc(NCC)[nH]c1=O | inactive
CC(C)N(C(=O)SCC(Cl)=C(Cl)Cl)C(C)C | inactive
CC(C)OC(=S)S | inactive
OC(c1ccc(Cl)cc1)(c1cncnc1)c1ccccc1Cl (stereo not given) | inactive
O=C(O)C(F)(F)C(F)(F)C(F)(F)C(F)(F)C(F)(F)C(F)(F)C(F)(F)F | inactive
CCCC[n+]1cccc(C)c1 | inactive
O=S(=O)(O)C(F)(F)C(F)(F)C(F)(F)C(F)(F)C(F)(F)C(F)(F)C(F)(F)C(F)(F)F | inactive
OCCOc1ccccc1 | inactive
CC(=O)C(Cl)Cl | inactive
O=Cc1ccccc1 | inactive
O=c1ccc(=O)[nH][nH]1 | inactive
Cc1cccc(N=Nc2ccc(N(C)C)cc2)c1 | inactive
Nc1nc(N)nc(Cl)n1 | inactive
CCN(Cc1ccc(Cl)nc1)/C(=C/[N+](=O)[O-])NC | inactive
Nc1c(Oc2ccccc2)cc(O)c2c1C(=O)c1ccccc1C2=O | inactive
COC(=O)c1ccccc1CS(=O)(=O)NC(=O)Nc1nc(OC)cc(OC)n1 | inactive
CCCCOC(=O)c1ccccc1C(=O)OCc1ccccc1 | inactive
Cc1cc(Cl)ccc1N=CN(C)C | inactive
